# Reference: the supplement of paper PMC8728848
# Shown is part of a subset that was picked to be rich in the strongest signals.
# How the values were obtained:
# Assay in all cases: glycan array binding signal (z-score within array); higher = stronger binding
# [1] = test system: Gal(b1-3)GalNAc(a1-3)[Fuc(a1-2)]Gal(b1-4)GlcNAc; conditions: glycan notation: IUPAC condensed, linker removed
# How it was run: (§1)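 Negative Z-scores can be read as non-binding. The Z-score is calculated within each array and then averaged across arrays of one protein sequence at different concentrations or buffers and across linkers. Arrays, 3228 in all, were curated from the Consortium for Functional Glycomics database and kept only where the protein sequence was available.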
# [2] = test system: Gal(b1-3)GlcNAc(b1-3)Gal(b1-4)GlcNAc(b1-6)[Gal(b1-3)GlcNAc(b1-3)]Gal(b1-4)Glc; conditions: glycan notation: IUPAC condensed, linker removed
# How it was run: as §1
# [3] = test system: Gal(b1-3)GalNAc(b1-4)[Neu5Ac(a2-3)]Gal(b1-4)Glc; conditions: glycan notation: IUPAC condensed, linker removed
# How it was run: as §1
# Gal(a1-4)Gal(b1-4)Glc = conditions: glycan notation: IUPAC condensed, linker removed
# How it was run: as §1
# [4] = test system: Gal(b1-3)GalNAc(b1-3)Gal(b1-4)Glc; conditions: glycan notation: IUPAC condensed, linker removed
# How it was run: as §1
# [5] = test system: Gal(b1-3)GalNAc(b1-4)Gal(b1-4)Glc; conditions: glycan notation: IUPAC condensed, linker removed
# How it was run: as §1
# [6] = test system: Gal(b1-3)GlcNAc(a1-6)Gal(b1-4)GlcNAc; conditions: glycan notation: IUPAC condensed, linker removed
# How it was run: as §1
# Gal(a1-4)GlcNAc = conditions: glycan notation: IUPAC condensed, linker removed
# How it was run: as §1
# Gal(b1-2)Gal = conditions: glycan notation: IUPAC condensed, linker removed
# How it was run: as §1
# [7] = test system: Gal(b1-3)Gal(b1-4)GlcNAc(b1-2)Man(a1-3)[Gal(b1-3)Gal(b1-4)GlcNAc(b1-2)Man(a1-6)]Man(b1-4)GlcNAc(b1-4)GlcNAc; conditions: glycan notation: IUPAC condensed, linker removed
# How it was run: as §1
# [8] = test system: Gal(b1-3)GlcNAc(b1-2)Man(a1-3)[Gal(b1-3)GlcNAc(b1-2)Man(a1-6)]Man(b1-4)GlcNAc(b1-4)GlcNAc; conditions: glycan notation: IUPAC condensed, linker removed
# How it was run: as §1
# [9] = test system: Gal(b1-3)GlcNAc(b1-2)Man(a1-3)[Gal(b1-3)GlcNAc(b1-2)Man(a1-6)]Man(b1-4)GlcNAc(b1-4)[Fuc(a1-6)]GlcNAc; conditions: glycan notation: IUPAC condensed, linker removed
# How it was run: as §1
# [10] = test system: Gal(b1-3)GlcNAc(b1-3)Gal(b1-4)GlcNAc(b1-2)[Gal(b1-3)GlcNAc(b1-3)Gal(b1-4)GlcNAc(b1-6)]Man(a1-6)[Gal(b1-3)GlcNAc(b1-3)Gal(b1-4)GlcNAc(b1-2)Man(a1-3)]Man(b1-4)GlcNAc(b1-4)[Fuc(a1-6)]GlcNAc; conditions: glycan notation: IUPAC condensed, linker removed
# How it was run: as §1
# Gal(b1-3)Gal = conditions: glycan notation: IUPAC condensed, linker removed
# How it was run: as §1
# Gal(a1-4)Gal(b1-4)GlcNAc = conditions: glycan notation: IUPAC condensed, linker removed
# How it was run: as §1
# Gal(a1-6)Glc = conditions: glycan notation: IUPAC condensed, linker removed
# How it was run: as §1
# [11] = test system: Gal(b1-3)GlcNAc(b1-2)Man(a1-3)[GlcNAc(b1-4)][Gal(b1-3)GlcNAc(b1-2)Man(a1-6)]Man(b1-4)GlcNAc(b1-4)GlcNAc; conditions: glycan notation: IUPAC condensed, linker removed
# How it was run: as §1
# [12] = test system: Gal(b1-3)GalNAc(b1-3)Gal(a1-4)Gal(b1-4)Glc; conditions: glycan notation: IUPAC condensed, linker removed
# How it was run: as §1
# [13] = test system: Gal(b1-3)GlcNAc(b1-3)Gal(b1-4)GlcNAc; conditions: glycan notation: IUPAC condensed, linker removed
# How it was run: as §1
# Gal(b1-3)GalNAc(b1-3)Gal = conditions: glycan notation: IUPAC condensed, linker removed; mutation: R125K
# How it was run: as §1
# Sequence of Regenerating Gene IV (Homo sapiens), Q9BYZ8 (Q9BYZ8 whole entry, looked up): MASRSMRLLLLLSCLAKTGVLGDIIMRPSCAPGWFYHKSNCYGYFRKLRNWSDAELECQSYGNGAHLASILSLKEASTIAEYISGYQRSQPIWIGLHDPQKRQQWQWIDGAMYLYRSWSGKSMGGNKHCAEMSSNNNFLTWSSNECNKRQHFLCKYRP
# Sequence of 6RG (Lolium perenne) (chain, as listed by the source): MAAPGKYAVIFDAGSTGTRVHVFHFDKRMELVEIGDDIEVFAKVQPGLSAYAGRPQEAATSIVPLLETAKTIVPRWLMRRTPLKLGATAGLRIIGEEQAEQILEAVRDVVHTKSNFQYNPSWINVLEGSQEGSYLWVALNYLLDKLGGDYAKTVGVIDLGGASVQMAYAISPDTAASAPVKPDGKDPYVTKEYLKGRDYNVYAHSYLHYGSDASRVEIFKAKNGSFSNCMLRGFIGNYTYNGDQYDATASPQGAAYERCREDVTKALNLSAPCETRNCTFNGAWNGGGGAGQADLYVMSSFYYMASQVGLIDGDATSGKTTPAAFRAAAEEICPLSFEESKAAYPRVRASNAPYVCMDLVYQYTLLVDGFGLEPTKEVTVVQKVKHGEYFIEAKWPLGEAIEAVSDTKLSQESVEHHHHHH
# Sequence of CHI3L1 (Homo sapiens), P36222 (P36222 whole entry): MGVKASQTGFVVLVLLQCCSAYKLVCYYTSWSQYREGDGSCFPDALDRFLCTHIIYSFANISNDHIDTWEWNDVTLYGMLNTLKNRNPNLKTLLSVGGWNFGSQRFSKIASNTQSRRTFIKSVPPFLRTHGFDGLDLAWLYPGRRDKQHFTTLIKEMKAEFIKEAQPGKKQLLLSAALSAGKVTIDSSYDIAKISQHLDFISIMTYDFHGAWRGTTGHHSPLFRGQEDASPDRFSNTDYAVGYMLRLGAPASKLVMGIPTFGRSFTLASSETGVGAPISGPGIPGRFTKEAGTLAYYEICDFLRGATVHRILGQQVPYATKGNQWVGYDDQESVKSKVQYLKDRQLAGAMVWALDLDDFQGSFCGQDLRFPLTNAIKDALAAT
# Sequence of PILRb (Mus musculus), Q2YSF2 (Q2YSF2 entry or part of it): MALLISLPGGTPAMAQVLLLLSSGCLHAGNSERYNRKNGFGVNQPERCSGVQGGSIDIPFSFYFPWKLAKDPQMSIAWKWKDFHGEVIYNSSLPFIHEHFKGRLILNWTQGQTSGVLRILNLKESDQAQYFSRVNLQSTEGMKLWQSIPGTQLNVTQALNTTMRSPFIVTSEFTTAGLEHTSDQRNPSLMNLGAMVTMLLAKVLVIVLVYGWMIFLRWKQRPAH
# Sequence of PILRa (Mus musculus), Q2YSF3 (Q2YSF3 entry or part of it): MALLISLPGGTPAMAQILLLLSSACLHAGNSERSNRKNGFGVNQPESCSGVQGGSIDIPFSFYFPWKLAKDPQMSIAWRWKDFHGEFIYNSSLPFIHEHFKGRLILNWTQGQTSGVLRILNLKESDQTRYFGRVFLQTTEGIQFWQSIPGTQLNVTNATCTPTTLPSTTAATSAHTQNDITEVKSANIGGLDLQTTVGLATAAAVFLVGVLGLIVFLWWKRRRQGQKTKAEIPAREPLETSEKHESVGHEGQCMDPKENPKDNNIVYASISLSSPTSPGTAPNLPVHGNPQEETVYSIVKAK
# Sequence of Avaren (Actinomycete K97) (chain, as listed by the source): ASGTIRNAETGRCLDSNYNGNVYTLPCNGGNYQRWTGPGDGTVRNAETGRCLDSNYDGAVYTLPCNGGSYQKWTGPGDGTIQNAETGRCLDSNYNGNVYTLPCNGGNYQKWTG
# Sequence of C3b (Homo sapiens), P01024 (P01024 23-667): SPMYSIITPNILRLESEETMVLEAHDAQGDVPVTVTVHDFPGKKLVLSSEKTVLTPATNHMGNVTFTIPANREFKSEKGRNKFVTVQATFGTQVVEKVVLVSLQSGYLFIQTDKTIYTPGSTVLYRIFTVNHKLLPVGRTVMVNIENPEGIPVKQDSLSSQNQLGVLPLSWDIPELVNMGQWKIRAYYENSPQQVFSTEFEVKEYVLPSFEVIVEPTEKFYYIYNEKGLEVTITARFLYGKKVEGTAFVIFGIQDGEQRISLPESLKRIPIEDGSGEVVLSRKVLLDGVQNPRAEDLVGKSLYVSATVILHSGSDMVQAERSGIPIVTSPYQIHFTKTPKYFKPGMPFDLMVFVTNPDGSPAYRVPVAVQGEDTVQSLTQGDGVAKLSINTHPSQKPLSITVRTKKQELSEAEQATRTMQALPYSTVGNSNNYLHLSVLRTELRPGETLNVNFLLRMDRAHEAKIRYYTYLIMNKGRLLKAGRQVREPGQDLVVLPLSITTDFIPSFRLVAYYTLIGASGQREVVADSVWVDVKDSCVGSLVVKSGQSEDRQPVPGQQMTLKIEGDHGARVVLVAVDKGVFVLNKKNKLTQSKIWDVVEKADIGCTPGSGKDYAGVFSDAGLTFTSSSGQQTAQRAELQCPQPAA
# Sequence of Neurocan (Homo sapiens), O14594 (O14594 other isoform, or with tags, fused parts or gaps): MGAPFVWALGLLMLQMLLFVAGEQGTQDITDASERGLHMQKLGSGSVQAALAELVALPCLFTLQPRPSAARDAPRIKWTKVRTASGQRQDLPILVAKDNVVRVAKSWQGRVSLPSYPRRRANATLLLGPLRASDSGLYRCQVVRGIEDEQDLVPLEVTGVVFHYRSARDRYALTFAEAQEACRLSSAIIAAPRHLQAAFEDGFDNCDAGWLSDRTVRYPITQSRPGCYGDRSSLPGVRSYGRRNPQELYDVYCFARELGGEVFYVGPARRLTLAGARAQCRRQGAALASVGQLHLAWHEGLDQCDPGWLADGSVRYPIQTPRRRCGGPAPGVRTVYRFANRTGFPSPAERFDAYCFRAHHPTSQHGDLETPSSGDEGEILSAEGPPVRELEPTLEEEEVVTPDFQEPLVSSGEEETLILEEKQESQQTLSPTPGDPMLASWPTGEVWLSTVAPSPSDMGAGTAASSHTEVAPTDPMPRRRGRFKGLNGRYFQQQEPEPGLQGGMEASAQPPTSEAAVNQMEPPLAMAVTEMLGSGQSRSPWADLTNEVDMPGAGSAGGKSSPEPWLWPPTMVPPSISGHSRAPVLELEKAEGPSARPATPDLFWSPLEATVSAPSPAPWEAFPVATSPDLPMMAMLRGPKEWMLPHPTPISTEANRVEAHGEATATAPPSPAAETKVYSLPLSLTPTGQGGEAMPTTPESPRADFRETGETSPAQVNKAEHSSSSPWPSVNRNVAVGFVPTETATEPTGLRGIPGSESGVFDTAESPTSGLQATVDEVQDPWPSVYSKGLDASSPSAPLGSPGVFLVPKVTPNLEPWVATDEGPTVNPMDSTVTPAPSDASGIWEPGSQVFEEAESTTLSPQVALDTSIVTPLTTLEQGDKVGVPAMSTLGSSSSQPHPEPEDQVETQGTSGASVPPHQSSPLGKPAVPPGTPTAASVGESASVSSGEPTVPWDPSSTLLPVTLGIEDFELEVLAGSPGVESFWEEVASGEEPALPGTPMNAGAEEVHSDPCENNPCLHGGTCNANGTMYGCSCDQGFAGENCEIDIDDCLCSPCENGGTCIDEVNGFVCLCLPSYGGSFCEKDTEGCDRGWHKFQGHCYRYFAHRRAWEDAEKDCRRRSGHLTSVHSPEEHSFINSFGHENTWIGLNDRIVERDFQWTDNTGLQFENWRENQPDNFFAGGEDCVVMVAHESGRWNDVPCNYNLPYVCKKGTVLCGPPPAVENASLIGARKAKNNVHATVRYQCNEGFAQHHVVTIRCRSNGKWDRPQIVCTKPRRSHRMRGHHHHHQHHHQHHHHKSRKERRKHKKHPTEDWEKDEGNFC
# Sequence of CHT (Homo sapiens) (chain, as listed by the source): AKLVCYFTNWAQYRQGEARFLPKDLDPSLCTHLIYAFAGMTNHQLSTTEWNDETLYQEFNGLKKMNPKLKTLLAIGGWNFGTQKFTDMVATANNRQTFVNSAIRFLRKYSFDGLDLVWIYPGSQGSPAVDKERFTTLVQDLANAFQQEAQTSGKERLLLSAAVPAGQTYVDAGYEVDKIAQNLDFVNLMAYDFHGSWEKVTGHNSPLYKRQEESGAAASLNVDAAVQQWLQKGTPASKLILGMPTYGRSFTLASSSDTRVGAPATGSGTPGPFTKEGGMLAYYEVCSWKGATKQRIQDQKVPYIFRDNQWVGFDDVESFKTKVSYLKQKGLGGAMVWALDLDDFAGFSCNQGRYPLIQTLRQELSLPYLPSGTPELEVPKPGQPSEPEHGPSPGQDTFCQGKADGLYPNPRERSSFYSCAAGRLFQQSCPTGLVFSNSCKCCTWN
# Sequence of wLAT-1A (Homo sapiens), Q01650 (Q01650 whole entry): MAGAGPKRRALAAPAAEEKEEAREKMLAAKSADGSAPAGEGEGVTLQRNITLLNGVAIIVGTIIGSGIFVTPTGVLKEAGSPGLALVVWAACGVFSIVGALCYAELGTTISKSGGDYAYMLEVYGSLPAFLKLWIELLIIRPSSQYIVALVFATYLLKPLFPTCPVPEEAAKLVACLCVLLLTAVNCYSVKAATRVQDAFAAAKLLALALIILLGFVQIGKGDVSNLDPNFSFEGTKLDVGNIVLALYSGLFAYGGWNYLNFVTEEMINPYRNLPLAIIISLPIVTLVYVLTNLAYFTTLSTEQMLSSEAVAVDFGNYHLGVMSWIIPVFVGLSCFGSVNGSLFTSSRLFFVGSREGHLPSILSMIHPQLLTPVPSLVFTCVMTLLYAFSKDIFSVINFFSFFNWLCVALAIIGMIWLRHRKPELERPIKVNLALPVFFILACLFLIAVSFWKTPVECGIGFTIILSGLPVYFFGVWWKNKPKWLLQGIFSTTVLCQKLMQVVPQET
substance,measurement,setting,value
"PILRa (Mus musculus), Q2YSF3",glycan array binding signal (z-score),[1],-0.192
same,glycan array binding signal (z-score),[2],-0.146
"wLAT-1A (Homo sapiens), Q01650",glycan array binding signal (z-score),[3],-0.218
6RG (Lolium perenne),glycan array binding signal (z-score),Gal(a1-4)Gal(b1-4)Glc,6.7
same,glycan array binding signal (z-score),[4],6.16
same,glycan array binding signal (z-score),[5],0.249
"Neurocan (Homo sapiens), O14594",glycan array binding signal (z-score),[6],-0.985
"C3b (Homo sapiens), P01024",glycan array binding signal (z-score),Gal(a1-4)GlcNAc,-0.904
same,glycan array binding signal (z-score),[5],-0.644
"PILRb (Mus musculus), Q2YSF2",glycan array binding signal (z-score),Gal(a1-4)Gal(b1-4)Glc,0.026
same,glycan array binding signal (z-score),Gal(b1-2)Gal,-0.075
same,glycan array binding signal (z-score),[7],0.382
same,glycan array binding signal (z-score),[8],0.611
Avaren (Actinomycete K97),glycan array binding signal (z-score),[9],-0.081
same,glycan array binding signal (z-score),[10],1.97
"HARE (Homo sapiens), Q8WWQ8",glycan array binding signal (z-score),Gal(b1-2)Gal,-0.074
same,glycan array binding signal (z-score),Gal(b1-3)Gal,2.26
"CHI3L1 (Homo sapiens), P36222",glycan array binding signal (z-score),Gal(a1-4)Gal(b1-4)GlcNAc,-0.117
same,glycan array binding signal (z-score),Gal(a1-6)Glc,-0.088
same,glycan array binding signal (z-score),Gal(b1-2)Gal,-0.006
same,glycan array binding signal (z-score),[11],0.123
MpAFP RI GFP (Marinomonas primoryensis),glycan array binding signal (z-score),[3],-0.54
same,glycan array binding signal (z-score),[11],1.37
"Regenerating Gene IV (Homo sapiens), Q9BYZ8",glycan array binding signal (z-score),[12],-0.44
same,glycan array binding signal (z-score),Gal(b1-3)Gal,-0.546
same,glycan array binding signal (z-score),[13],-0.615
"Siglec-8 (Homo sapiens), Q9NYZ4",glycan array binding signal (z-score),Gal(a1-4)Gal(b1-4)Glc; mutation: R125K,0.026
same,glycan array binding signal (z-score),[7],-0.073
same,glycan array binding signal (z-score),Gal(b1-3)GalNAc(b1-3)Gal,-0.035
same,glycan array binding signal (z-score),[6],-0.162
same,glycan array binding signal (z-score),[10],0.166
CHT (Homo sapiens),glycan array binding signal (z-score),"Gal(a1-4)GlcNAc; mutation: D138V, E140I",0.017
